Out of some 62,000 compounds screened, about 80 (0.1%) were called active. Not all results are given here. Measured potencies and affinities stand elsewhere. Values without a mark were called inactive. The rule behind the calls is not given here.

For this assay, the target named is Ephrin type-A receptor 4 (Mus musculus) (UniProt Q03137). As to the kind of experiment: inhibitors of EphA4 binding to KYL peptide, primary screen, biochemical, colorimetric, mouse EphA4 (AID 689). The conditions noted are these: EphA4-AP binding to KYL peptide, pNPP A405, at 10 µM, stronger effect = higher value.
Chain of Ephrin type-A receptor 4 (Mus musculus) (Q03137 whole entry, looked up): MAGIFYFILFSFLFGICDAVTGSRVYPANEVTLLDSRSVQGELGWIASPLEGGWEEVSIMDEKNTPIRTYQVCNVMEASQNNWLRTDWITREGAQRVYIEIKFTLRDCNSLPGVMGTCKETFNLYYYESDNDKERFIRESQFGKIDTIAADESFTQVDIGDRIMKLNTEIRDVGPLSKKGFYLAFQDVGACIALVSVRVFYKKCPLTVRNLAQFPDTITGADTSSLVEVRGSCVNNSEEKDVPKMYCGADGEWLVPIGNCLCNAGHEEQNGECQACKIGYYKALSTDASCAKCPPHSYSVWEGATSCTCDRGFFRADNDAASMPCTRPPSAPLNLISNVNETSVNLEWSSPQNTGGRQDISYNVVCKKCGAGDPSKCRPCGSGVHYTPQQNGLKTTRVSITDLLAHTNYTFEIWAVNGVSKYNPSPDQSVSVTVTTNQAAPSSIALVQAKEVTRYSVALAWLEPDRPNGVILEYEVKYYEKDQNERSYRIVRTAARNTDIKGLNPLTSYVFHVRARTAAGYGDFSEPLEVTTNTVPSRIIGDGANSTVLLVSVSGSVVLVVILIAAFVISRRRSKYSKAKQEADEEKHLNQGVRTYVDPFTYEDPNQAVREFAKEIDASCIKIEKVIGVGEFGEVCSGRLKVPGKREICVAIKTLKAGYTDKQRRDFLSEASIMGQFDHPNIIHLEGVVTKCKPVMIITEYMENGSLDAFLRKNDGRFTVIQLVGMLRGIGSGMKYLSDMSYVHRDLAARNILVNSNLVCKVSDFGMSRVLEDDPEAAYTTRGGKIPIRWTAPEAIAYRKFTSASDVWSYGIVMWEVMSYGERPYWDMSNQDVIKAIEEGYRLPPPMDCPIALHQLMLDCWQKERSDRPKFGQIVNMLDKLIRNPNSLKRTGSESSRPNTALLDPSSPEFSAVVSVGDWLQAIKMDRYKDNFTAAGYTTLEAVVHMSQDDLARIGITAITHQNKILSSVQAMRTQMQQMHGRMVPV
`Cc1cc2c(ccc3[nH]onc32)n1`: the inhibition (as a rule, the change of the read-out against control, counted positive when it falls) is 16.7%.
Then `CN(C)/C(CN1CCOCC1)=C1\N=C(c2ccccc2)OC1=O`, with -14%; and `CC1=NN(c2ccccc2)C(=O)/C1=C/c1cc2cc(C)ccc2nc1N1CCCCC1`, with 5.3%.
Then `Cc1ccc(C2=N/C(=C\N3CCCCC3)C(=O)O2)cc1`, with -3.3%; and `O=C1OC(c2ccccc2)=N/C1=C\N1CCCCC1`, with -17.4%.
`CCn1c(SCC(=O)OC(C)C)nnc1-c1cccc(Cl)c1`: the inhibition was -13.7%.
The result for `C=CCNC(=O)c1ccc(N2C(=O)c3ccccc3C2=O)cc1` reads -9.3% [this sample at 5 µg/mL]; that for `CCOC(=O)N1CCN(C(=O)CSCc2nc(-c3ccccc3C)oc2C)CC1`, 7.2%.
The result for `CCOc1ccc(N(CC(=O)Nc2ccc3c(c2)OCCO3)S(=O)(=O)c2c(C)noc2C)cc1` reads -0.5%; that for `O=C(C/C=N\OCc1c(Cl)cccc1Cl)Oc1ccc(Cl)cc1Cl`, -11.4%.
On to `Nc1ccc2c(c1)C(=O)C(=O)c1ccccc1-2`, for which the inhibition is -16.9%.
As for `Nc1ccc(NC(=O)c2ccccc2)c2c1C(=O)c1ccccc1C2=O`, the inhibition is -5.6%.
As to `CC1CN(CC(=O)N2CCc3[nH]c4ccccc4c3C2)CC(C)O1` (stereo not given), the inhibition is -14.2%.
Then `CC(N=c1ccccn1C(=O)Nc1ccc(Cl)cc1)c1ccco1` (stereo not given), with 6.6%; and `CN(C)c1ccc(N=Cc2nc(-c3ccccc3)oc2O)cc1`, with -7.6%; and `Oc1oc(-c2ccccc2)nc1C=Nc1ccccc1`, with 1%.
In the case of `COc1ccc(C2C(C(=O)OCC(=O)N3CCCCC3)CCC(=O)N2c2ccc(OC)cc2)cc1` (stereo not given), the inhibition was -9.6%.
Consider `COc1cc(NC(=O)c2ccc(NS(=O)(=O)c3c(C)noc3C)cc2)cc(OC)c1`, for which the inhibition was -7.5%.
Then `Cc1ccccc1NC(=O)CSc1nnc(-c2ccco2)c(-c2ccco2)n1`, with 32.3%; and `O=C(CSc1nnc(-c2ccco2)c(-c2ccco2)n1)Nc1ccccc1`, with 41.7%; and `CS(=O)(=O)N1CCN(Cc2ccc(Cl)cc2)CC1`, with -10.7% [this sample at 5 µg/mL].
The result for `CC(C(=O)O)N1C(=O)/C(=C/c2ccc([N+](=O)[O-])cc2)SC1=S` (stereo not given) reads 3.4% [this sample at 5 µg/mL].
The result for `CC(C)C(C(=O)O)N1C(=O)/C(=C/c2ccc3c(c2)OCO3)SC1=S` (stereo not given) reads -2% [this sample at 5 µg/mL].
Turning to `CC(C(=O)O)N1C(=O)/C(=C/c2ccc3c(c2)OCO3)SC1=S` (stereo not given), the inhibition is 0.6% [this sample at 5 µg/mL].
The result for `CC(C)CN1C(=O)/C(=C/c2ccco2)SC1=S` reads 30.2% [this sample at 5 µg/mL].
The result for `CCOC(=O)C1CCN(CCC(=O)Nc2cccc(Cl)c2)CC1` reads -3.9%.
For the compound `O=C(Cc1cccs1)Nc1nnc(Cc2ccc(F)cc2)s1`, the inhibition was -11.3%.
The result for `COc1ccc(Cc2nnc(NC(=O)c3cccs3)s2)cc1` reads -1.1%; that for `O=C(NCCCN1CCOCC1)c1cccc(Cl)c1`, -2.3% [this sample at 5 µg/mL].
For the compound `O=C(COc1ccc(Cl)cc1Cl)Nc1ccc(NC(=O)COc2ccc(Cl)cc2Cl)cc1`, the inhibition is -4.1% [this sample at 5 µg/mL].
The result for `O=C(c1ccccc1[N+](=O)[O-])N1CCN(C/C=C/c2ccccc2)CC1` reads -10.3% [this sample at 5 µg/mL]; that for `CCOc1cc(/C=C2/SC(=S)N(CC)C2=O)ccc1OCc1ccccc1Cl`, 5% [this sample at 5 µg/mL].
In the case of `CCn1c2ccccc2c2nc3ccccc3nc21`, the inhibition is 40.1%.
With `Cn1c2ccc(Cl)cc2c2nc3ccccc3nc21`, the inhibition was -1.5%.
Take `Cc1cc(NC(=O)CSc2nnc(C3COc4ccccc4O3)o2)no1` (stereo not given): the inhibition is -5.5%.
Then `N#CC1=C(N)C(C#N)(C#N)C(c2cccnc2)C2CCCC=C12` (stereo not given), with -10%; and `O=C1/C(=C/C=C/c2ccccc2)SC(=S)N1c1cccc(C(F)(F)F)c1`, with 3.3% [this sample at 5 µg/mL]; and `COC(=O)CN1C(=O)/C(=C\C=C\c2ccccc2)SC1=S`, with 7.7% [this sample at 5 µg/mL].
As for `CCOCCCNc1nc2c(C)cccn2c(=O)c1/C=C1\SC(=S)N(CC(C)C)C1=O`, the inhibition was -4.7%.
On to `CCCN1C(=O)/C(=C/c2c(NCCCOC(C)C)nc3c(C)cccn3c2=O)SC1=S`, for which the inhibition was 38.4%.
For `COc1ccc(/C=C/C(=O)CC(=O)C(Cl)(Cl)Cl)cc1`, the inhibition was 5.9% [this sample at 5 µg/mL].
The result for `Cc1nnc(NC(=O)c2sc3nc(-c4cccs4)cc(C(F)(F)F)c3c2N)s1` reads 3.5%; that for `Cc1c(C(=O)Nc2nccs2)sc2nc(-c3cccs3)cc(C(F)(F)F)c12`, 33%.
`CC(=O)c1cccc(NS(=O)(=O)c2cc(OCC(N)=O)c(C)cc2Cl)c1`: the inhibition was -4%.
As to `CCOC(=O)C1=C(C)N(CCOC)C(=O)/C1=C\c1sccc1C`, the inhibition is -1.6% [this sample at 5 µg/mL].
On to `Cc1cc(OCC(=O)O/N=C(\N)Cc2cccs2)ccc1Br`, for which the inhibition is -4.6%.
Then `CCSc1nnc(NC(=O)C(CC)(C(F)(F)F)C(F)(F)F)s1`, with -7.4%; and `CCSc1nnc(NC(=O)C(C)C)s1`, with -5.3%.
Take `Clc1ccc(CN2CCN(/N=C/c3ccc(Cl)c(Cl)c3)CC2)cc1`: the inhibition was 6% [this sample at 5 µg/mL].
Take `Cn1nnnc1SCC(=O)c1ccco1`: the inhibition is 23.3%.
The result for `Cc1ccc2nc(CSc3nc(C)cc(C)c3C#N)[nH]c2c1` reads 5.6%; that for `Cc1nn(-c2ccccc2)c2c1C(c1ccc(O)c(O)c1)N1C(=N2)C(Nc2ccccc2)=Nc2ccccc21` (stereo not given), 23.4%; that for `Cc1cccc(NC2=Nc3ccccc3N3C2=Nc2c(c(C)nn2-c2ccccc2)C3c2ccc(O)c(O)c2)c1` (stereo not given), 37%.
Take `Cc1ccc(NC2=Nc3ccccc3N3C2=Nc2c(c(C)nn2-c2ccccc2)C3c2ccc(O)c(O)c2)cc1` (stereo not given): the inhibition was 27.8%.
For the compound `Cc1ccc(N2C(=O)c3n[nH]c(C)c3C2c2cccnc2)cc1` (stereo not given), the inhibition was -11.4%.

Source of the values: PubChem BioAssay AID689 (Sanford-Burnham Center for Chemical Genomics, 2007).
